Results filed as inconclusive are left out. Where a call stands in place of a potency, no number is given. Active and inactive are the calls of the source. Calls follow the shape of the dose curve; as a rule, active = well fitted activation curve with a large enough effect in the repeat runs; inconclusive = weak or mixed curves; inactive = flat fitted curve, though single readings scatter.
Potency is read from the fitted curve at half-maximal effect.

For this assay, the target named is Nuclear receptor subfamily 1 group I member 2 (Homo sapiens) (UniProt O75469). Description: Human pregnane X receptor (PXR) activation by small molecules, qHTS assay (AID 1346985). Also: nearly all actives have a fitted effect of over 40% in size. The settings on record: DPX-2 HepG2 CYP3A4-luciferase, 24 h; series mostly up to 38.3 µM. The procedure, abridged: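 DPX-2 cells (HepG2 co-transfected with a PXR response element and a CYP3A4-promoter luciferase construct) were seeded at 2,000 per well, rested 5 hr at 37C, then exposed to DMSO-dissolved compounds for 24 hr. Activation was read as luciferase luminescence.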
Background: qHTS replaces the single test concentration by a dilution series.
For `CC(C)N1CCN(c2ccc(OC[C@H]3CO[C@](Cn4cncn4)(c4ccc(Cl)cc4Cl)O3)cc2)CC1`, the Potency is 5.62 µM (active). In the case of `CN1[C@@H]2CC[C@H]1CC(OC(c1ccccc1)c1ccccc1)C2` (stereo partly drawn), the Potency result was “inactive”. In the case of `COc1ccc2c(c1)OC(C)(C)C(c1ccccc1)C2c1ccc(OCCN2CCCC2)cc1` (stereo not drawn), the Potency is 15.8 µM (active). For `CCNC(=O)[C@@H]1CCCN1C(=O)[C@H](CCCN=C(N)N)NC(=O)[C@H](CC(C)C)NC(=O)[C@@H](Cc1c[nH]c2ccccc12)NC(=O)[C@H](Cc1ccc(O)cc1)NC(=O)[C@H](CO)NC(=O)[C@H](Cc1c[nH]c2ccccc12)NC(=O)[C@H](Cc1cnc[nH]1)NC(=O)[C@@H]1CCC(=O)N1` the value was “inactive”; for `OCCN1CCN(CC/C=C2/c3ccccc3Sc3ccc(Cl)cc32)CC1`, “inactive”. For `CC(O)[C@H]1CC[C@H]2[C@@H]3CC[C@@H]4C[C@@H](O)CC[C@]4(C)[C@H]3CC[C@]12C` (stereo partly drawn) the value was “inactive”; for `CN(C)CC/C=C1/c2ccccc2CSc2ccccc21`, “inactive”. `CCN(CC)CCOc1ccc(-c2nc3cc(Cl)ccc3s2)cc1`: the Potency is 10 µM (active). Consider `Nc1ccc(S(=O)(=O)Nc2ncccn2)cc1`, for which the Potency result was “inactive”. For the compound `CCC(=O)c1ccc2c(c1)N(CCCN1CCN(CCO)CC1)c1ccccc1S2`, the Potency is 25.1 µM (active). Regarding `CN(C)CCC=C1c2ccccc2C(C)(C)c2ccccc21`, the Potency was 25.1 µM (active). For `CNC(C)CCC=C(C)C` (stereo not drawn) the value was “inactive”.

Regarding `C[C@]12C=CC(=O)N[C@@H]1CC[C@@H]1[C@@H]2CC[C@]2(C)[C@@H](C(=O)Nc3cc(C(F)(F)F)ccc3C(F)(F)F)CC[C@@H]12`, the Potency entry was “inactive”.

Values taken from PubChem BioAssay (Tox21).
